Compound activity deposited in PubChem BioAssay by The Scripps Research Institute Molecular Screening Center.
AHR act – activators of human aryl hydrocarbon receptor; 320,000 compounds, 2.5% hits; AID 2796; AHR-responsive luciferase reporter cells, luminescence; P35869; activation, % at 5 µM; in the data active means activation above about 47%;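 further: 0% = vehicle wells and 100% = reference agonist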
DAX1 inh-1 – inhibitors of human orphan nuclear receptor DAX1 (NR0B1) | P51843 | 340,000 compounds, 0.99% hits | HEK293 Gal4-DAX1 luciferase reporter, luminescence | inhibition, % at 6.75 µM | AID 504766;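 active means inhibition above the mean over all tested compounds plus 3 SD, cut at about 4.2% in these data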;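 further: 0% = DAX1-transfected cells with DMSO and 100% = empty-vector control cells with DMSO; inhibition shows as a rise in luminescence from relieved DAX1 repression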
Target sequence (P51843 207-470 limits assumed): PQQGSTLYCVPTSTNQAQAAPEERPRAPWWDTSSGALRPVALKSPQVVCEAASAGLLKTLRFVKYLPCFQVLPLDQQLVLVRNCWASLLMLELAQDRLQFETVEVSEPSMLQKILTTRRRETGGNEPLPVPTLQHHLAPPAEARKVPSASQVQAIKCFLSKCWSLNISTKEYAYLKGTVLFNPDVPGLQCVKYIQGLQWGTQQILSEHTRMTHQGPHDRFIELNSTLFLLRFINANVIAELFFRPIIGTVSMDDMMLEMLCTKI
ssDAF-12 act – activators of S. stercoralis DAF-12 nuclear receptor; HEK293 ssDAF-12/GRIP1 lit1-tk-luc reporter, luminescence; % of 3 µM dafachronic acid response; activation, % at 6.8 µM; 370,000 compounds, 1% hits; AID 652126;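 active means activation above the mean over all tested compounds plus 3 SD, cut at about 0.9% in these data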;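 further: 0% = DMSO-only wells and 100% = 3 µM delta7-dafachronic acid wells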
DAX1 inh-2 – inhibitors of DAX1 repression of SF-1 activated StAR promoter; inhibition, % at 6.8 µM; HEK293T StAR-luciferase reporter, SF-1/DAX-1 repression relief; AID 652010; 370,000 compounds, 1.1% hits;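 active means inhibition above the mean over all tested compounds plus 3 SD, cut at about 3.6% in these data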;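 further: 0% = DAX-1 cells with DMSO and 100% = cells lacking DAX-1 with DMSO; higher inhibition means more luminescence from relief of DAX-1 repression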
hcDAF-12 act – H. contortus DAF-12 activation, primary screen. HEK293 hcDAF-12 lit1-tk-luc reporter, luminescence; 0% DMSO, 100% Δ7-dafachronic acid. activation, % at 6.8 µM. 370,000 compounds, 1.4% hits. AID 652067;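 active means activation above the mean of all tested compounds plus 3 SD, cut at about 5.5% in these data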;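 further: 100% = response to 3 µM Δ7-dafachronic acid high control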
hgDAF12 agonist – activates the H. glycines DAF-12 receptor ligand-binding domain. HEK293 GAL4-hgDAF12 UAS-luciferase reporter, agonist luminescence; normalized to butyrate control. activation, % at 6.8 µM. 370,000 compounds, 1.8% hits. AID 687014;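 active means activation above a cutoff set at the mean of all screened compounds plus 3 SD, cut at about 10% in these data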;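 further: 0% = DMSO wells and 100% = sodium butyrate wells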
The depositor's hits bear a star. This is a sample that favours compounds with a hit; in the whole collection about 5.7% have one here.

Results for Cc1cc(C)c2cccc(NC(=S)NC(=O)c3ccccc3)c2n1 ?
AHR act: 45; DAX1 inh-1: 0; ssDAF-12 act: -1; DAX1 inh-2: 0; hcDAF-12 act: 1; hgDAF12 agonist: -1

What do the screens show for `COc1ccc(S(=O)(=O)Nc2cc3c4c(oc3c3ccccc23)CCCC4=O)cc1`?
AHR act: 48*; DAX1 inh-1: -3; ssDAF-12 act: -1; DAX1 inh-2: -3; hcDAF-12 act: -2; hgDAF12 agonist: 1

What do the screens show for `Cc1cc(-c2nc3ncccc3o2)ccc1N`?
AHR act: 9; DAX1 inh-1: 1; ssDAF-12 act: -1; DAX1 inh-2: 2; hcDAF-12 act: 0; hgDAF12 agonist: 9

What do the screens show for `CC(C)=NNc1ncnc2nc[nH]c12`?
DAX1 inh-1: 6.3*; ssDAF-12 act: 0; DAX1 inh-2: 4; hcDAF-12 act: 0; hgDAF12 agonist: 5

Results for CCCNC(=O)c1cc(C2CCCN(S(=O)(=O)c3cccc4cccnc34)C2)on1 (stereo not drawn) ?
ssDAF-12 act: -1; DAX1 inh-2: -2; hcDAF-12 act: -1; hgDAF12 agonist: -2

Results for CN(CC(=O)Nc1ccc(F)c(F)c1F)C(=O)Cc1ccc(S(=O)(=O)N2CCOCC2)s1 ?
DAX1 inh-1: 1; ssDAF-12 act: -1; DAX1 inh-2: -1; hcDAF-12 act: 0; hgDAF12 agonist: -2

Results for Cc1cc(C)c(C(=O)CN2C(=O)NC3(CCCCC3)C2=O)cc1C ?
AHR act: 3; DAX1 inh-1: 0; ssDAF-12 act: -1; DAX1 inh-2: 1; hcDAF-12 act: 6.2*; hgDAF12 agonist: 1

Results for O=C(Cn1nnc2ccccc21)c1ccc(Br)cc1 ?
AHR act: 8; DAX1 inh-1: 1; ssDAF-12 act: -2; DAX1 inh-2: 1; hcDAF-12 act: 0; hgDAF12 agonist: 1

What do the screens show for `NNC(=S)Nc1ccc(C(F)(F)F)cc1Cl`?
AHR act: 14; DAX1 inh-1: 2; ssDAF-12 act: -1; DAX1 inh-2: 0; hcDAF-12 act: 1; hgDAF12 agonist: 7

What do the screens show for `O=C(CC1CCCC1)N1CCN(S(=O)(=O)c2ccccc2)CC1`?
AHR act: 0; DAX1 inh-1: 1; ssDAF-12 act: -1; DAX1 inh-2: -1; hcDAF-12 act: -1; hgDAF12 agonist: 0

Results for COc1ccc(-c2nc(Cn3c(SCc4cccc(F)c4)nc4ccncc43)c(C)o2)cc1OC ?
AHR act: 27; DAX1 inh-1: -1; ssDAF-12 act: -2; DAX1 inh-2: -1; hcDAF-12 act: -2; hgDAF12 agonist: 0

What do the screens show for `O=c1[nH]c(=S)[nH]c2c1C(c1ccc(F)cc1)OC(CCOCc1ccccc1)C2` (stereo not drawn)?
ssDAF-12 act: -1; DAX1 inh-2: 0; hcDAF-12 act: 1; hgDAF12 agonist: 3

What do the screens show for `O=C(O)/C=C/C(=O)Nc1ccc2c(c1)C(=O)c1ccccc1C2=O`?
AHR act: 44; DAX1 inh-1: 0; ssDAF-12 act: 0; DAX1 inh-2: 2; hcDAF-12 act: 5; hgDAF12 agonist: 13*

How did Cc1ccc2cc(/C=N/NC(=O)c3ccc(F)cc3)c(Cl)nc2c1 do in these assays?
AHR act: 12; DAX1 inh-1: 1; ssDAF-12 act: -2; DAX1 inh-2: -1; hcDAF-12 act: 1; hgDAF12 agonist: -1

What do the screens show for `Cc1cc(NC(=O)CSc2nc(N)c(NC(=O)c3ccccc3F)c(=O)[nH]2)no1`?
AHR act: 0; DAX1 inh-1: 0; ssDAF-12 act: 0.9*; DAX1 inh-2: -2; hcDAF-12 act: 1; hgDAF12 agonist: -1

Results for COCCN(Cc1cc2cc(C)ccc2n2nnnc12)C(=S)Nc1ccc(C)cc1 ?
AHR act: 2; DAX1 inh-1: 4.6*; ssDAF-12 act: -1; DAX1 inh-2: 0; hcDAF-12 act: -1; hgDAF12 agonist: 2

Results for CCN(CC)C(=S)SCC(=O)c1ccc(F)cc1 ?
AHR act: 3; DAX1 inh-1: 2; ssDAF-12 act: 1.1*; DAX1 inh-2: 2; hcDAF-12 act: 3; hgDAF12 agonist: 9

What do the screens show for `CC1(C)CCC(=O)N2CC[C@H]3C[C@H](OC(=O)Nc4ccccc4)C[C@@H]1[C@H]32`?
AHR act: 8; DAX1 inh-1: 1; ssDAF-12 act: -1; DAX1 inh-2: 1; hcDAF-12 act: 1; hgDAF12 agonist: 9

What do the screens show for `COc1ccccc1-c1nnc(NC(=O)OCC(C)C)s1`?
AHR act: 64*; DAX1 inh-1: 0; ssDAF-12 act: -1; DAX1 inh-2: -1; hcDAF-12 act: 0; hgDAF12 agonist: 1

Results for Cc1ccc(NC(=O)NCC2CCN(Cc3cccc(Cl)c3)CC2)cc1Cl ?
AHR act: 1; DAX1 inh-1: 1; ssDAF-12 act: 1.7*; DAX1 inh-2: 0; hcDAF-12 act: -1; hgDAF12 agonist: 3

What do the screens show for `Cc1cc2nc(/C=C/c3cccnc3)[nH]c2cc1C`?
DAX1 inh-1: 0; ssDAF-12 act: 1.7*; DAX1 inh-2: 4.0*; hcDAF-12 act: 6.4*; hgDAF12 agonist: 7

How did Cc1sc2nc(CSCC(=O)Nc3ccc(C(F)(F)F)cc3)[nH]c(=O)c2c1C do in these assays?
AHR act: 59*; DAX1 inh-1: 0; ssDAF-12 act: -1; DAX1 inh-2: -1; hcDAF-12 act: -1; hgDAF12 agonist: 3

How did O=C(N[C@@H](Cc1cccnc1)C(=O)N1CCC[C@H]1C(=O)NCCc1ccccc1Cl)C1CCCC1 do in these assays?
ssDAF-12 act: -1; DAX1 inh-2: 0; hcDAF-12 act: -1; hgDAF12 agonist: 0

What do the screens show for `O=Cc1cc([B-](F)(F)F)cs1`?
ssDAF-12 act: -1; DAX1 inh-2: 2; hcDAF-12 act: -1; hgDAF12 agonist: -5

How did COCCNC(=O)COC(=O)CSCc1nc2ccccc2s1 do in these assays?
AHR act: 11; DAX1 inh-1: -1; ssDAF-12 act: 0; DAX1 inh-2: 0; hcDAF-12 act: 5.8*; hgDAF12 agonist: 2

What do the screens show for `Cc1ccc(/C=C(\C#N)c2nn(-c3ccccc3)c(N)c2C#N)cc1`?
AHR act: 0; DAX1 inh-1: -2; ssDAF-12 act: 0; DAX1 inh-2: -1; hcDAF-12 act: -3; hgDAF12 agonist: 4

How did Cc1ncsc1CCSc1nc2ccccc2c(=O)n1C do in these assays?
AHR act: 96*; DAX1 inh-1: -1; ssDAF-12 act: -1; DAX1 inh-2: -2; hcDAF-12 act: -3; hgDAF12 agonist: 0

Results for CC(=O)Nc1sc(N/N=C\c2ccccc2)nc1-c1cccs1 ?
AHR act: 26; DAX1 inh-1: 1; ssDAF-12 act: 1.7*; DAX1 inh-2: 0; hcDAF-12 act: 6.2*; hgDAF12 agonist: 10

How did COc1cc(/C=N/NC(=O)CC2(C)OCCCO2)ccc1OCc1ccccc1 do in these assays?
AHR act: 20; DAX1 inh-1: 1; ssDAF-12 act: -1; DAX1 inh-2: 1; hcDAF-12 act: 1; hgDAF12 agonist: 3
